Glyco luc inh = increase of ERlucT glycosylation luciferase signal, primary screen, N-linked glycosylation inhibitor project, D54 ERlucT cells, luminescence, set 2. reporter increase, % at 12.5 µM. AID 588692, 2011. 360,000 compounds, 0.23% hits. D54 ERlucT glycosylation luciferase reporter, 24 h; percent of 100 nM tunicamycin response;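 active = mean luciferase reporter signal, scaled so untreated is 0 and the glycosylation-blocking control 100, at or above a set limit in every replicate; inconclusive = mean reaches the limit but not every replicate does; inactive = mean below the limit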;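 note: luciferase carries N-glycosylation sites so blocking glycosylation raises the light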
NSD2 HMT inh = NSD2 histone methyltransferase inhibitors, primary screen, biochemical, AlphaScreen, single concentration, set 2; Histone-lysine N-methyltransferase NSD2 (Homo sapiens), O96028; NSD2 peptide methylation, 120 min; inhibition, % at 12.5 µM; 310,000 compounds, 0.54% hits; in the data active = inhibition above about 50%
LMP1 NFkB inh = EBV LMP1-driven NF-kappaB luciferase reporter inhibitors, primary screen, cell-based, luminescence, single point | inhibition, % at 12.5 µM | 350,000 compounds, 0.69% hits | LMP1-induced NF-kappaB luciferase reporter cells; in the data active = inhibition above about 41%; inconclusive = no clear call, values can overlap the other calls
PAX8 reporter = inhibitors of PAX8-driven TPO luciferase reporter, primary screen, RMG-I cells, single concentration | SteadyGlo, 24 h | inhibition, % at 12.6 µM | 360,000 compounds, 1.2% hits | AID 652154, 2013;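 active = mean replicate inhibition at least 60% with every replicate also reaching 60%; inconclusive = only one of the two criteria is met; inactive = mean below 60% and not all replicates reaching 60%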;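 note: luciferase light reporting Pax8 driven TPO promoter activity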
Shn3 3UTR inh = reduction of Shn3 3'UTR firefly luciferase signal, primary screen, Schnurri-3 inhibitor project, cell-based, Clone20 osteoblasts, set 2; Clone20 osteoblast Shn3 3'UTR firefly luciferase, 24 h; 360,000 compounds, 0.52% hits; inhibition, % at 12.5 µM;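 active = mean inhibition of at least 75% with every replicate also reaching 75%; inconclusive = mean inhibition at least 75% but some replicate below; inactive = mean inhibition below 75%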
HIV Env fusion = inhibitors of HIV-1 Env-driven cell-cell fusion, primary screen, HeLa-JRFL effector, CEM21 target cells, luciferase. inhibition, % at 12.3 µM. AID 651610, 2012. 360,000 compounds, 1.1% hits;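 active = mean replicate inhibition score of at least 50 and every replicate individually at or above 50; inconclusive = only one of the two criteria met; inactive = mean below 50 and not all replicates reaching 50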
A number is an active result; - = inactive; ? = inconclusive; . = no result shown; ! = not confirmed by another sample; [ ] = dose if it differs, or a comment. Rows were chosen to be rich in hits. Some 2.8% of all compounds tested hit in one or more screens of this group.

SMILES	Glyco luc inh	NSD2 HMT inh	LMP1 NFkB inh	PAX8 reporter	Shn3 3UTR inh	HIV Env fusion
COc1cccc(/C=C2/Sc3ccc(C(=O)NCCN4CCCCCC4)cc3NC2=O)c1	-	-	-	97	-	-
CCN(CC)CCNc1cc(C)c(C#N)c2nc3ccccc3n12	-	-	-	-	-	-
C[C@H](CO)N1C[C@H](C)[C@@H](CN(C)C(=O)Nc2ccc(F)cc2)Oc2ccc(NS(=O)(=O)c3ccccc3)cc2C1=O	.	.	.	-	.	-
Cc1ccccc1OCC(O)CNC1CCC(NCC(O)COc2ccccc2C)CC1 (stereo not given)	-	.	-	114	97	-
NC(=O)c1ccc(N2CCN(c3ccc(O)cc3)CC2)c([N+](=O)[O-])c1	-	-	-	-	-	66
CC(C)NC(=O)Nc1ccc2c(c1)C(=O)N([C@H](C)CO)C[C@H](C)[C@H](CN(C)C(=O)NC1CCCCC1)OCCCC[C@@H](C)O2	.	.	.	-	.	-
C[C@H](NC(=O)c1ccco1)C(=O)Nc1ccc2c(c1)OCO2	-	-	-	-	-	-
COc1ccc2sc3c(=O)[nH]c4ccccc4c3c2c1	-	-	88	.	-	.
CC(C)NC(=O)N(C)C[C@H]1Oc2c(NC(=O)Nc3ccc(C(F)(F)F)cc3)cccc2C(=O)N([C@@H](C)CO)C[C@H]1C	.	.	.	-	.	56.3[16.7 µM]
COc1ccc(NC(=O)C2CCN(S(=O)(=O)c3ccc4c(c3)NC(=O)C(C)S4)CC2)cc1 (stereo not given)	-	-	-	-	-	-
CCOc1ccccc1/C=C/c1onc(C)c1S(=O)(=O)N1CCC(C(=O)N(CC)CC)CC1	-	-	60	-	-	-
COc1ccc(NC(=O)N(C)C[C@H]2Oc3ncc(C#C[C@@H](C)O)cc3C(=O)N([C@@H](C)CO)C[C@@H]2C)cc1	.	.	.	.	.	-
O=S(=O)(c1ccc(F)cc1)c1nc(-c2ccco2)oc1Nc1ccccc1	-	-	-	-	-	65.5
CCOC1=C2[C@@H](CN(S(=O)(=O)c3ccccc3C)[C@H]2c2ccc(Cl)cc2)[C@H]2C(=O)NC(=O)[C@H]2C1	-	.	.	-	-	79
COC(=O)c1cc2c(n1S(=O)(=O)c1ccc(C)cc1)C(=O)C(=O)c1[nH]cc(C(=O)OCc3ccccc3)c1-2	-	-	88	.	92	.
COc1cccc(C2=NOC(C(=O)NCc3ccco3)C2)c1 (stereo not given)	29	-	-	.	-	-
C[C@H](CO)N1C[C@H](C)[C@@H](CN(C)C(=O)Nc2ccc(C(F)(F)F)cc2)OCCCC[C@H](C)Oc2ccc(NS(=O)(=O)c3ccc(Cl)cc3)cc2C1=O	.	.	.	69.3	.	-
CO[C@H]1CN(C)C(=O)c2cccc(C#N)c2OC[C@H]2O[C@H](CC[C@@H]2OC)CCN(C)C(=O)[C@H]1C	.	.	.	-	.	-
C=CCn1c(O)c(N=NC(=S)Nc2cccc(OC)c2)c2ccccc21	-	-	-	.	-	.
COc1ccc(Cl)cc1S(=O)(=O)Nc1ccc2c(c1)n(C)c(=O)n2C	58.3	-	-	-	-	-
CCOc1cc(/C=N/NC(=O)c2ccccc2-n2cccc2)ccc1O	-	-	70.6	-	-	-
Cc1ccc2c(c1)COc1c3ccc(C(=O)NCC4CC4)cc3nn1-2	-	.	-	-	-	-
C[C@@H]1CN([C@H](C)CO)C(=O)c2cc(NS(=O)(=O)c3cn(C)cn3)ccc2O[C@@H]1CN(C)Cc1ccc(Cl)c(Cl)c1	.	.	.	-	.	.
Cc1nc2scc(C)n2c(=O)c1S(=O)(=O)Nc1ccc(N2CCOCC2)c(Cl)c1	-	-	-	-	-	-
CC(C)C[C@@]12C(=O)N(c3cccc(Cl)c3)C(=O)N1[C@H](c1ccc(Br)cc1)[C@@H]1C(=O)N(C(C)(C)C)C(=O)[C@@H]12	-	.	-	-	-	91
SMILES	Glyco luc inh	NSD2 HMT inh	LMP1 NFkB inh	PAX8 reporter	Shn3 3UTR inh	HIV Env fusion
C[C@H](CO)N1C[C@H](C)[C@@H](CN(C)S(=O)(=O)c2ccc([N+](=O)[O-])cc2)OCc2ccccc2-c2ccccc2C1=O	.	.	.	-	.	.
CN(C[C@H](c1ccccc1)N(C[C@H](Cc1ccccc1)N(CCc1ccccc1)N=O)N=O)N=O	-	.	-	-	-	-
COc1cc(-c2cnc3c(NC=O)cc(-c4ccccc4Cl)cn23)cc(OC)c1OC	-	-	.	75.9	-	-
C[C@@H]1CCCCO[C@@H](CN(C)Cc2ccc(C(F)(F)F)cc2)[C@H](C)CN([C@@H](C)CO)C(=O)c2cc(NC(=O)Cc3ccccc3)ccc2O1	.	.	.	81	.	?
CCC(=O)N1CC2(CCN(C(=O)Nc3ccccc3F)CC2)c2c([nH]c3cc(OC)ccc23)[C@@H]1CO	.	.	.	.	.	-
COc1ccccc1NC(=O)CSc1nc2ccccc2c(=O)n1C	-	-	-	-	-	-
C[C@@H]1CCCCO[C@@H](CN(C)CC2CCCCC2)[C@H](C)CN([C@H](C)CO)C(=O)c2cc(NS(=O)(=O)c3cccs3)ccc2O1	.	.	.	-	.	-
Cc1ccnc(SCC(=O)c2cccc([N+](=O)[O-])c2)n1	-	-	-	-	-	-
COc1cc(Cn2c(-c3nonc3N)nc3ccccc32)ccc1C	-	-	-	-	.	60
COc1cc(-c2cc(NC=O)c3ncc(-c4ccccc4)n3c2)cc(OC)c1OC	-	-	.	-	-	-
C[C@H](O)C#Cc1cnc2c(c1)C(=O)N([C@@H](C)CO)C[C@@H](C)[C@H](CN(C)Cc1ccc(-c3ccccc3)cc1)O2	.	.	.	72	.	-
O=C(N/N=C/c1ccc(O)cc1)c1[nH]c2ccc(Br)cc2c1-c1ccccc1	-	-	-	96	-	-
CCCC12C(=O)C(C)(C(c3ccccc3)=C1c1ccccc1)C1C(=O)N(c3ccc(C)cc3)C(=O)C12 (stereo not given)	-	-	-	-	-	83
CCCCCCCCCCOC(=O)Cn1c(COc2ccc(Cl)cc2)[n+](C)c2ccccc21	-	-	-	-	96	-
CCCCCCCCN1C(=O)[C@H](CC(=O)N2CCN(C(=O)c3ccco3)CC2)C[C@@]2(C(=O)OCC)CCCC=C12	.	.	.	87	.	-

Source: PubChem
